# Experimental data as given in the supplement of paper PMC11732987, “Enantioselective OTUD7B fragment discovery through chemoproteomics screening and high-throughput optimisation” (Communications Chemistry, 2025).
# A number with no mark means an inactive call.
# Compound: CC(C)CN(C1CC1)C(=O)CCl
# Experiment: log2 ratio of Biotin-Ahx-Ub-VS probe labelling (fragment/DMSO); higher = less target engagement (more negative = stronger competition), active = hit call of the paper (q ≤ 0.05, log2 ratio ≤ -1)
# Settings: compound concentration: 200 uM; treatment time: 3 h
# How it was run: (§1)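 Each value is an average log2 ratio of fragment to vehicle, tested by unpaired t-test. The underlying Spectronaut label-free quantities were global-median-normalised, and only proteins with ≥2 unique peptides were included. Triplicate HEK293T lysate samples (495 µg) were exposed to fragment at 200 µM or vehicle for 3 h, then to Biotin-Ahx-Ub-VS at 0.5 µM final for 1 h, before NeutrAvidin enrichment of labelled DUBs, LysC and trypsin digestion, and diaPASEF LC-MS/MS.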
# UniProt O94966, sequence (O94966 whole entry): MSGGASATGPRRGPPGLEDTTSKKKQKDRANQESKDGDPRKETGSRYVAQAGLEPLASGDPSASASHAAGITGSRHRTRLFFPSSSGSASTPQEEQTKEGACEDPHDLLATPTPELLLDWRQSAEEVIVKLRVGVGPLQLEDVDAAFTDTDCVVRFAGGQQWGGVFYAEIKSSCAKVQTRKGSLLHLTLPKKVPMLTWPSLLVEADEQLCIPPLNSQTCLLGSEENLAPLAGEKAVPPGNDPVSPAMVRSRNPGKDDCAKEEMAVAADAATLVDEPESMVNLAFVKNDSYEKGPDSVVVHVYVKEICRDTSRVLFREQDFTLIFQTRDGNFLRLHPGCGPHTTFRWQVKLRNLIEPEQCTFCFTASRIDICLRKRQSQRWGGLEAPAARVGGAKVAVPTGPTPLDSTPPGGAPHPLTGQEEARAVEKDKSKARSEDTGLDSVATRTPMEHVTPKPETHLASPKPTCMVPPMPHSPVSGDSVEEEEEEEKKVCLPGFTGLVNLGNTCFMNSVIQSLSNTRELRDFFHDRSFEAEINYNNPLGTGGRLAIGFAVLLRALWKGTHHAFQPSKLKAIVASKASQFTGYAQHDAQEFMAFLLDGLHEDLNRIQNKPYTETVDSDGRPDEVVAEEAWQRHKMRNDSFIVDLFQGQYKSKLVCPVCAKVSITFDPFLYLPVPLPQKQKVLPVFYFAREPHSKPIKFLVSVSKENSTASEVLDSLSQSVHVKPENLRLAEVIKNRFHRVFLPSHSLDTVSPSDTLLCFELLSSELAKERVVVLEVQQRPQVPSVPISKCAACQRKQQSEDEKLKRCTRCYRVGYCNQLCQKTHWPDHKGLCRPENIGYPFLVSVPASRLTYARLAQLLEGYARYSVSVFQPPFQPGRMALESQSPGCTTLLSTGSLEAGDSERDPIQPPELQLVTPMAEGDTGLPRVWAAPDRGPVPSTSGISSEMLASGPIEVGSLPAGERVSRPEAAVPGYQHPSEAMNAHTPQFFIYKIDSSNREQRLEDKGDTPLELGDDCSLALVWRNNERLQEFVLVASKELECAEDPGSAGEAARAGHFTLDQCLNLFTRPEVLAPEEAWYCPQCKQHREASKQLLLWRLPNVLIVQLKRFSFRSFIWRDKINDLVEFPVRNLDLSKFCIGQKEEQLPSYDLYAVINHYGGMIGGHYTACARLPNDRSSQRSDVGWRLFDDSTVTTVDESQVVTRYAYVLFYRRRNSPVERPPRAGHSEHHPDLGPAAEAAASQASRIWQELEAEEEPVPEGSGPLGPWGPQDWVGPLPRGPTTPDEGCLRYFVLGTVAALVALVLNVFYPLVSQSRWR
# UniProt Q9UPT9, sequence (Q9UPT9 whole entry): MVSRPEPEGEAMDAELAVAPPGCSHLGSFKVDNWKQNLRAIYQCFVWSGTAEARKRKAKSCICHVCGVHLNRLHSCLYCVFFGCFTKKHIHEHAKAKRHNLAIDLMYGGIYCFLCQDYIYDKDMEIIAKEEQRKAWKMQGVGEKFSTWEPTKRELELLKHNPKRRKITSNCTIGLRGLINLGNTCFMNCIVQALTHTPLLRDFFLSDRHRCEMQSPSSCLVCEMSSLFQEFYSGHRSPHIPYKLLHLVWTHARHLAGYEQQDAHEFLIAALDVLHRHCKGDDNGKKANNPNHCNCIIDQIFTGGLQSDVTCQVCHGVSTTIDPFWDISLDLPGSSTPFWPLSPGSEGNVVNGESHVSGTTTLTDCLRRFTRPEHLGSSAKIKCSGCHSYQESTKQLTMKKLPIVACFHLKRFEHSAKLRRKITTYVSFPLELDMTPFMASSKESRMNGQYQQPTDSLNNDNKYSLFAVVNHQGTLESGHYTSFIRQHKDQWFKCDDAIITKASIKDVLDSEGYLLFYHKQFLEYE
# UniProt Q96G74, sequence (Q96G74 whole entry): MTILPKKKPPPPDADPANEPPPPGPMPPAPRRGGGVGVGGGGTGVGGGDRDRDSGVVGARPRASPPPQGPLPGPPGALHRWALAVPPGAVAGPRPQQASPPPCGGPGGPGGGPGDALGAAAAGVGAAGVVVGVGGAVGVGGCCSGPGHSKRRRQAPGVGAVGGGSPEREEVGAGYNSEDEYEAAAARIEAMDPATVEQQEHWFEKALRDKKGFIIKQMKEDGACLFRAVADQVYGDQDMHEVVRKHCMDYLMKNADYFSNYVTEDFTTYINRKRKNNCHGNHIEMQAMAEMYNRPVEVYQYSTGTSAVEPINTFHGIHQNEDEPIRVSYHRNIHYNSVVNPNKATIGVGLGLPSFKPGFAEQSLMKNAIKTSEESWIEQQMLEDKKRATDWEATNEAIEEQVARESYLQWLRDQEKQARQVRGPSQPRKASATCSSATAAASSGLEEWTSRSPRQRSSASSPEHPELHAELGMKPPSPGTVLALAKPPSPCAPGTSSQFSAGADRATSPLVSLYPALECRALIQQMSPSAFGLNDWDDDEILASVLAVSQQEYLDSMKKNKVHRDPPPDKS
# UniProt Q9Y5K5, sequence (Q9Y5K5 whole entry): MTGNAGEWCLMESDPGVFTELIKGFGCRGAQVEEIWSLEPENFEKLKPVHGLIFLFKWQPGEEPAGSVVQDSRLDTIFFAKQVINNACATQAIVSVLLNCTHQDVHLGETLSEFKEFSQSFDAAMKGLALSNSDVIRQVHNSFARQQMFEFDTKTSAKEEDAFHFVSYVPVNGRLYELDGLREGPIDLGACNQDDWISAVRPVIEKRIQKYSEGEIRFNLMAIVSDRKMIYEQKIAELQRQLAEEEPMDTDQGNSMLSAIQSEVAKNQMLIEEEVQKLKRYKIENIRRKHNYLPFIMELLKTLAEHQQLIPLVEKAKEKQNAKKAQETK
# UniProt P40818, sequence (P40818 whole entry): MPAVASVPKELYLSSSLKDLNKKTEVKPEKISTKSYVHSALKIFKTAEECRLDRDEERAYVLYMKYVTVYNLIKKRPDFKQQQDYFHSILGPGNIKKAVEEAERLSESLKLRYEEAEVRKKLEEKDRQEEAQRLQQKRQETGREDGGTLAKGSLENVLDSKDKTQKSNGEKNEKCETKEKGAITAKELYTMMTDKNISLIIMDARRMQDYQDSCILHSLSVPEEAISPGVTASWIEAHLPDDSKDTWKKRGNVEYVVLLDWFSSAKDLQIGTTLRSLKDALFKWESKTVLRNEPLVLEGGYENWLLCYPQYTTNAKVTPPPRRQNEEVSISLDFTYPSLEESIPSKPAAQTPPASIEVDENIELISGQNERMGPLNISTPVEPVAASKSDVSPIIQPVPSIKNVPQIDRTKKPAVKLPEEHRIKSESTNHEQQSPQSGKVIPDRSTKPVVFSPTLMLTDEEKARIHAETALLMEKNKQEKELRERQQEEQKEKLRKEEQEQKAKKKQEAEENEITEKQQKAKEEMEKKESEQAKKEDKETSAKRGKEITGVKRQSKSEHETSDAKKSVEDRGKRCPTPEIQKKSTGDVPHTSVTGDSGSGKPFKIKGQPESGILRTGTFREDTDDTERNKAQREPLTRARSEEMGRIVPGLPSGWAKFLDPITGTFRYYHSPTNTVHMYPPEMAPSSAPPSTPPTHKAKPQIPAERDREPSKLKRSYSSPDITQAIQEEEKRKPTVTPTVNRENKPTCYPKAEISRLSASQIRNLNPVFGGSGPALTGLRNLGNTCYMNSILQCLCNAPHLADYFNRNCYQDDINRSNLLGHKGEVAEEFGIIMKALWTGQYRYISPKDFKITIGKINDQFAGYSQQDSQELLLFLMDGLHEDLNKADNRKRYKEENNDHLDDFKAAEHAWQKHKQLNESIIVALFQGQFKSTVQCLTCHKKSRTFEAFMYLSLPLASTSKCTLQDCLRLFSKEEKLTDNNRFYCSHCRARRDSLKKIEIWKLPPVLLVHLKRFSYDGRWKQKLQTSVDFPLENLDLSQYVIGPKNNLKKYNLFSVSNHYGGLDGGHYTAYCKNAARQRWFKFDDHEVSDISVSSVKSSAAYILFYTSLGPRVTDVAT
# UniProt Q9P2H5, sequence (Q9P2H5 whole entry): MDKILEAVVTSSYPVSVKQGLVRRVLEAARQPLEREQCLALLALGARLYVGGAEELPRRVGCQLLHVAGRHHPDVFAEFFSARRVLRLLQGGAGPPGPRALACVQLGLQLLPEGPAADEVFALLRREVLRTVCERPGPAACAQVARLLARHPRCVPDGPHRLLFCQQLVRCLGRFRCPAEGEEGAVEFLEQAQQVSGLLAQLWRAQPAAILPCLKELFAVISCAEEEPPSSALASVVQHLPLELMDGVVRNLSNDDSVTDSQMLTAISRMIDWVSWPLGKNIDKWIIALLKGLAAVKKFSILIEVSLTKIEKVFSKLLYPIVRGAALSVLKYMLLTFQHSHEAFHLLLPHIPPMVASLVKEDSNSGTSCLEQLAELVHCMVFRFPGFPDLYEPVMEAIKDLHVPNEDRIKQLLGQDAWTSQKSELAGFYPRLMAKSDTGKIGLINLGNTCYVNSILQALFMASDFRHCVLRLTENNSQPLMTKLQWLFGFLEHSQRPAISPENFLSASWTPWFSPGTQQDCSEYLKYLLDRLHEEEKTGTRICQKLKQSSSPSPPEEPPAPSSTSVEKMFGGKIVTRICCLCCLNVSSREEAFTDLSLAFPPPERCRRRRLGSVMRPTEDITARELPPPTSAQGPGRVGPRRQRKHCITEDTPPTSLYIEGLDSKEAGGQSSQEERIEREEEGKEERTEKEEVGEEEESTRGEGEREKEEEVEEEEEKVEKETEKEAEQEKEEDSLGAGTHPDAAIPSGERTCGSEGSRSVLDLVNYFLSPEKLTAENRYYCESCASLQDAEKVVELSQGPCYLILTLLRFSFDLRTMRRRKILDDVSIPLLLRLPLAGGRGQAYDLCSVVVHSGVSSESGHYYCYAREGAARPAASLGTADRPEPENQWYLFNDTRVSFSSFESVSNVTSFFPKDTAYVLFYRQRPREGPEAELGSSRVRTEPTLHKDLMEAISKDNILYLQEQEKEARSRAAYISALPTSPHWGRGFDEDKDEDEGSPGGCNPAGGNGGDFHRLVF
row,Target,log2 ratio of Biotin-Ahx-Ub-VS probe labelling
1,YOD1 (UniProt Q5VVQ6),0.253
2,UCHL5 (UniProt Q9Y5K5),-0.0257
3,UniProt Q9P2H5,-0.166
4,USP19 (UniProt O94966),0.00416
5,OTUD6B (UniProt Q8N6M0),0.0114
6,USP24 (UniProt Q9UPU5),-0.191
7,UniProt Q9UGI0,0.11
8,USP36 (UniProt Q9P275),-0.165
9,USP10 (UniProt Q14694),-0.156
10,USP47 (UniProt Q96K76),-0.233
11,USP5 (UniProt P45974),0.195
12,USP28 (UniProt Q96RU2),-0.207
13,USP46 (UniProt P62068),-0.0299
14,USP8 (UniProt P40818),0.058
15,UCHL1 (UniProt P09936),-1.13 (active)
16,UniProt Q8TE49,-0.309
17,USP16 (UniProt Q9Y5T5),-0.505
18,OTUD5 (UniProt Q96G74),-0.09
19,PSMD7 (UniProt P51665),-0.0028
20,USP22 (UniProt Q9UPT9),0.0555
21,COPS5 (UniProt Q92905),-0.228
22,USP48 (UniProt Q86UV5),-0.00536
23,OTUD7B (UniProt Q6GQQ9),0.0222
24,OTUD4 (UniProt Q01804),0.0776

# Compound: CC(NC(=O)CCl)c1cccs1
# Experiment: as above
# Settings: compound concentration: 200 uM; treatment time: 3 h
# How it was run: as §1
row,Target,log2 ratio of Biotin-Ahx-Ub-VS probe labelling
1,YOD1 (UniProt Q5VVQ6),0.0444
2,UCHL5 (UniProt Q9Y5K5),-0.148
3,UniProt Q9P2H5,-0.204
4,USP19 (UniProt O94966),-0.0254
5,OTUD6B (UniProt Q8N6M0),-0.285
6,USP24 (UniProt Q9UPU5),-0.0286
7,UniProt Q9UGI0,-0.241
8,USP36 (UniProt Q9P275),0.124
9,USP10 (UniProt Q14694),-0.0602
10,USP47 (UniProt Q96K76),-0.0445
11,USP5 (UniProt P45974),0.3
12,USP28 (UniProt Q96RU2),-0.568
13,USP46 (UniProt P62068),-0.0303
14,USP8 (UniProt P40818),-0.288
15,UCHL1 (UniProt P09936),-1.4 (active)
16,UniProt Q8TE49,-0.893
17,USP16 (UniProt Q9Y5T5),-0.513
18,OTUD5 (UniProt Q96G74),0.0244
19,PSMD7 (UniProt P51665),-0.0716
20,USP22 (UniProt Q9UPT9),0.184
21,COPS5 (UniProt Q92905),0.105
22,USP48 (UniProt Q86UV5),-0.0207
23,OTUD7B (UniProt Q6GQQ9),-1.59 (active)
24,OTUD4 (UniProt Q01804),-0.761
